Values without a mark were called inactive. Inconclusive results are not listed. A call without a number means that no potency is given here. The source made the active and inactive calls. Unless noted, calls follow the shape of the dose curve; as a rule, active = well fitted curve in the direction sought with a large enough effect in the repeat runs; inconclusive = weak or mixed curves; inactive = no such curve, though single readings can be large; an effect the other way counts as inactive or inconclusive.
Assays:
[1] = A CellTox Green Cytotoxicity Assay to monitor cytotoxicity in HepG2 cells - 8 hour (AID 1224890); also: nearly all actives have a fitted effect of over 45% in size
How it was run: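 Nonlytic assay: viable cells exclude the dye, so fluorescence scales with cell death. HepG2 at 600 cells/well, compounds added after 5 h, signal read across 40 h.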

[2] = qHTS assay to identify small molecule antagonists of the estrogen receptor alpha (ER-alpha) signaling pathway using the BG1 cell line in the presence of 0.1 nM 17-beta-estradiol - cell viability counter screen (AID 1259241); also: nearly all actives have a fitted effect of over 40% in size
How it was run: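 Estradiol-stimulated (0.1 nM) VM7Luc4E2 cells exposed to compounds 22 hr; viability measured by fluorescence of cleaved CellTiter-Fluor substrate after 30 min.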

[3] = qHTS assay to identify small molecule antagonists of the androgen receptor (AR) signaling pathway using the MDA cell line in the presence of 0.5 nM R1881 - cell viability counter screen (AID 1259242); also: nearly all actives have a fitted effect of over 45% in size
How it was run: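 R1881 at 0.5 nM final stimulated MDA-kb2 cells during 16 hr compound treatment at 37C. Cytotoxicity read: CellTiter-Fluor fluorescence after 30 min.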

[4] = target: Estrogen receptor (Homo sapiens) (UniProt P03372); assay: qHTS assay to identify small molecule antagonists of the estrogen receptor alpha (ER-alpha) signaling pathway using the BG1 cell line in the presence of 0.1 nM 17-beta-estradiol (AID 1259244); also: nearly all actives have a fitted effect of over 50% in size
How it was run: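 VM7Luc4E2; 4xERE-luciferase; 0.1 nM E2 final; 22 h co-incubation, 37C; ONE-Glo luminescence after 30 min at room temperature.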

[5] = qHTS assay to identify small molecule HDAC inhibitors (AID 1259364); also: potency is read from the fitted curve at half-maximal effect;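 also: wild-type HCT-116 cells with endogenous class I/II HDAC activity; nearly all actives have a fitted effect of over 45% in size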
How it was run: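 Relative class I and II HDAC activity is taken from the luminogenic signal in HCT-116 cells, with compound exposure 2 hr and reagent development 30 min at room temperature.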

[6] = qHTS assay to identify small molecule HDAC inhibitors - cell viability counter screen (AID 1259365); also: series mostly up to about 92 µM; nearly all actives have a fitted effect of over 50% in size
How it was run: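 After overnight seeding at 1,500 cells per well, wild-type HCT-116 cultures took up compounds in DMSO for 2hr at 37 C. Viable cell content came from luminescence with CellTiter-Glo.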

[7] = qHTS assay to identify small molecule agonists of the sonic hedgehog signaling (Shh) pathway - cell viability counter screen (AID 1259366); also: nearly all actives have a fitted effect of over 50% in size
How it was run: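 Same-well cytotoxicity read. Gli1-Luc reporter 3T3 cells; compounds 24hr, 37C/5% CO2; CellTiter-Fluor fluorescence.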

[8] = qHTS assay to identify small molecule antagonists of the sonic hedgehog signaling (Shh) pathway - cell viability counter screen (AID 1259367); also: nearly all actives have a fitted effect of over 55% in size
How it was run: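 Seed 3T3 Gli1-Luc cells at 2,000 per well; incubate 4 hr; add compound in DMSO, then conditioned medium; incubate at 37C with 5% CO2; add CellTiter-Fluor after 23 hr; read fluorescence 1 hr later.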

[9] = qHTS assay to identify small molecule agonists of the sonic hedgehog signaling (Shh) pathway (AID 1259368; calls by dose curve; also: nearly all actives have a fitted effect of over 15% in size; also: potency is read from the fitted curve at half-maximal effect)
How it was run: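 Mouse fibroblast (NIH/3T3) reporter cells with stably integrated Gli1-Luc were treated 24 hr with compound; firefly luciferase luminescence served as the read-out.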

[10] = qHTS assay to identify small molecule antagonists of the sonic hedgehog signaling (Shh) pathway (AID 1259369; calls by dose curve; also: nearly all actives have a fitted effect of over 45% in size; also: potency is read from the fitted curve at half-maximal effect)
How it was run: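 Conditioned medium drives Shh signalling in 3T3Gli1-Luc cells; compounds in DMSO co-applied, 24hr at 37 C, then luciferase luminescence.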

[11] = target: Estrogen receptor beta (Homo sapiens) (UniProt Q92731); assay: qHTS assay to identify small molecule agonists of the estrogen receptor beta (ER-beta) signaling pathway (AID 1259377; active = well fitted activation curve with a large enough effect in the signal ratio in the repeat runs, not every such curve was filed as active; the % refers to the signal ratio)
How it was run: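 Read-out: beta-lactamase FRET fluorescence. Cell line: ER-beta-UAS-bla HEK293T in 2% charcoal-stripped FBS. Exposure: 16 hr at 37C. Substrate step: 2 h at room temperature.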

[12] = target: Estrogen receptor beta (Homo sapiens) (UniProt Q92731); assay: qHTS assay to identify small molecule antagonists of the estrogen receptor beta (ER-beta) signaling pathway (AID 1259378; active = well fitted inhibition curve with a large enough effect in the signal ratio in the repeat runs, not every such curve was filed as active; the % refers to the signal ratio)
How it was run: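 ER-beta-UAS-bla HEK293T cells in 2% charcoal-stripped FBS medium treated with compound plus 1nM final 17-beta-estradiol for 16 hr at 37C. Beta-lactamase reporter read by FRET substrate fluorescence after 2 hours at room temperature.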

[13] = qHTS assay to identify small molecule agonists of the androgen receptor (AR) signaling pathway in the presence of an antagonist - cell viability counter screen (AID 1259379);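 also: MDA-kb2 human breast cancer cells carrying an MMTV luciferase reporter; series mostly up to about 92 µM; nearly all actives have a fitted effect of over 25% in size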
How it was run: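 A CellTiter-Fluor read-out measured viability of MDA-kb2 reporter cells (MMTV promoter with AR and GR response elements). Treatment: nilutamide 3.0uM final with compounds at 15 concentrations, 16 hr, 37C, 0% CO2.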

[14] = qHTS assay to identify small molecule agonists of the estrogen receptor beta (ER-beta) signaling pathway - cell viability counter screen (AID 1259380); also: nearly all actives have a fitted effect of over 30% in size
How it was run: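 Cells used were ER-beta-UAS-bla HEK293T in medium with 2% charcoal-stripped FBS. They were treated for 16 hr at 37C. Viability came from CellTiter-Glo luminescence.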

[15] = target: Estrogen receptor (Homo sapiens) (UniProt P03372); assay: qHTS assay to identify small molecule agonists of the estrogen receptor alpha (ER-alpha) signaling pathway in the presence of an antagonist (AID 1259383; calls by dose curve; also: top concentration of the series differs between compounds; nearly all actives have a fitted effect of over 15% in size)
How it was run: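 Using VM7Luc4E2 cells seeded 24hr before treatment, antagonist ICI-182,780 (10.0nM final) was added, followed by compounds at 15 concentrations. Plates incubated 22hr; ONE-Glo luminescence quantified reporter activity.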

[16] = qHTS assay to identify small molecule agonists or antagonists of the thyroid stimulating hormone receptor (TSHR) signaling pathway - wild type cell line counter screen (AID 1259384; calls by dose curve; also: potency is read from the fitted curve at half-maximal effect)
How it was run: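 Wild-type Hek293 cells, 800/well, 18 h at 37C, then compound with Ro20-1724 for 30 min RT. cAMP by HTRF (cAMP-d2/anti-cAMP cryptate), 1 h RT, fluorescence read. 15 concentrations, triplicates.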

[17] = qHTS assay to identify small molecule antagonists of the estrogen receptor beta (ER-beta) signaling pathway - cell viability counter screen (AID 1259382); also: series mostly up to about 92 µM; nearly all actives have a fitted effect of over 55% in size
How it was run: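 Agonist-stimulated (1nM E2) ER-beta-UAS-bla HEK293T cells are incubated with library compounds for 16 hr at 37C. Cell viability is then assessed in the reporter-assay wells by adding CellTiter-Glo and reading luminescence after 30 min.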

[18] = qHTS assay to identify small molecule phospholipidosis (PLD) inducers (AID 1259344; active = well fitted curve in the direction sought with a large enough effect; an effect the other way counts as inactive or inconclusive)
How it was run: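 Quantitative HTS in HepG2: compound plus LipidTOX Red dye for 24 h, paraformaldehyde fixation with Hoechst 33342, widefield high-content imaging; amiodarone as positive and DMSO as negative control.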

[19] = target: Androgen receptor (Homo sapiens) (UniProt P10275); assay: qHTS assay to identify small molecule agonists of the androgen receptor (AR) signaling pathway in the presence of an antagonist (AID 1259381; calls by dose curve; also: nearly all actives have a fitted effect of over 15% in size)
How it was run: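 Using human MDA-kb2 cells with an MMTV promoter–luciferase construct (AR and GR response elements), agonist activity is scored under 3.0uM nilutamide (final) co-treatment; 16hr incubation, 37C, luminescence readout via ONE-Glo.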

Chain of Estrogen receptor beta (Homo sapiens) (Q92731 whole entry, looked up): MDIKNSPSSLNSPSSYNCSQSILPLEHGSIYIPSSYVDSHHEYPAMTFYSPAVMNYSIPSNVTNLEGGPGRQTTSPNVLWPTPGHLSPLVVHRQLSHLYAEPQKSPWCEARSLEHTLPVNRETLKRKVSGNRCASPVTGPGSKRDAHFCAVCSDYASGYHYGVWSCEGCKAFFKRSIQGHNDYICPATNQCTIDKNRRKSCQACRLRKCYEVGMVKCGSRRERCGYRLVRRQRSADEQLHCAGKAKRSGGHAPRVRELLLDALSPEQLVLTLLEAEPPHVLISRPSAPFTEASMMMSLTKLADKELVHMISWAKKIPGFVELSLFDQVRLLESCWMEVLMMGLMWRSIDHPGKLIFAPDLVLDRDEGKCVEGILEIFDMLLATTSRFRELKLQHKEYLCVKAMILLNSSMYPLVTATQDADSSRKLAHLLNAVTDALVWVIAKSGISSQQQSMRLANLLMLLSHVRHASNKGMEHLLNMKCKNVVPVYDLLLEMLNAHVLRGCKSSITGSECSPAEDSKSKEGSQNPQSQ
Chain of Estrogen receptor (Homo sapiens) (P03372 whole entry, looked up): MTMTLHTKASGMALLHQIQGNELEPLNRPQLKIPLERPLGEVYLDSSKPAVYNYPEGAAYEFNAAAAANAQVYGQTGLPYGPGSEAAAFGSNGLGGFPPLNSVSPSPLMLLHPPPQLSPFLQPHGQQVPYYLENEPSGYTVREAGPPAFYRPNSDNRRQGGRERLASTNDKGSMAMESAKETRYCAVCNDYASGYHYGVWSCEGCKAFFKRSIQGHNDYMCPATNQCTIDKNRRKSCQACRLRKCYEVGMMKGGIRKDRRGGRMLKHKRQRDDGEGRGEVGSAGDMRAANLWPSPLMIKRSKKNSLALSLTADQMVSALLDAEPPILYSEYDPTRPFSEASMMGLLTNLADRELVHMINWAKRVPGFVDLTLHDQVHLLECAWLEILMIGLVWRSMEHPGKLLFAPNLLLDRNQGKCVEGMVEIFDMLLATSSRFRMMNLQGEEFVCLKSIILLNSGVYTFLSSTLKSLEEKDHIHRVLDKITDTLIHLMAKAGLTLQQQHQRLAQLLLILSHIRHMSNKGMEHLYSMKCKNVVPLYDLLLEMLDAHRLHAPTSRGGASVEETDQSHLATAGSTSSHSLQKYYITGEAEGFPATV
Chain of Androgen receptor (Homo sapiens) (P10275 whole entry, looked up): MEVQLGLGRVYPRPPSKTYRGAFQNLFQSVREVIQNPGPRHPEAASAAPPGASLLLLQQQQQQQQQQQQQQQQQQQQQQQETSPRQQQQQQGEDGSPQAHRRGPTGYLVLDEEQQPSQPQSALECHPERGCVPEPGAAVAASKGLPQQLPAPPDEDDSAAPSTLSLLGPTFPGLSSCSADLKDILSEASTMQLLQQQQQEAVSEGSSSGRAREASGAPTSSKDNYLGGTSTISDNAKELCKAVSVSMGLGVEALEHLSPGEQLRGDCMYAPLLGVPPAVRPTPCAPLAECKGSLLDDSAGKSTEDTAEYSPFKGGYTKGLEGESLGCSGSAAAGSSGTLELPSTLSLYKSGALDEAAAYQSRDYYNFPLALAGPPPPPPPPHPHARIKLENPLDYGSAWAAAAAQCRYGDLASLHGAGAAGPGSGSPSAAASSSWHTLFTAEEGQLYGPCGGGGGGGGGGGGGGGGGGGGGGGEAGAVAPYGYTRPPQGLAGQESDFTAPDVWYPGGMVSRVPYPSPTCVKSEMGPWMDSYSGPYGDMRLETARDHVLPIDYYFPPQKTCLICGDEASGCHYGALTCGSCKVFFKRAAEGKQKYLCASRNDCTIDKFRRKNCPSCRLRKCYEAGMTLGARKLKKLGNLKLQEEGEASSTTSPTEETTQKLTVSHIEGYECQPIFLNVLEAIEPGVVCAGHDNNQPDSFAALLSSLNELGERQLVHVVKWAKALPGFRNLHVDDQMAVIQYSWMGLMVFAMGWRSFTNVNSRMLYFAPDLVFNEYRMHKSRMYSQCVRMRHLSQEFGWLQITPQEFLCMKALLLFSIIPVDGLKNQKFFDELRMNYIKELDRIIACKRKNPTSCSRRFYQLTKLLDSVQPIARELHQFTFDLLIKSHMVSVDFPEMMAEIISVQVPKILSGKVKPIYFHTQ

SMILES	Potency [1]	Potency [2]	Potency [3]	Potency [4]	Potency [5]	Potency [6]	Potency [7]	Potency [8]	Potency [9]	Potency [10]	Potency [11]	Potency [12]	Potency [13]	Potency [14]	Potency [15]	Potency [16]	Potency [17]	Potency [18]	Potency [19]
C/C(C=O)=C\c1ccccc1	inactive	inactive	inactive	inactive	30 µM (active)	inactive	inactive	inactive	inactive	inactive	inactive	inactive	inactive	inactive	inactive	inactive	–	–	–
CC(C)(O)CCc1ccccc1	inactive	inactive	inactive	inactive	inactive	inactive	inactive	inactive	inactive	inactive	inactive	–	inactive	inactive	inactive	inactive	inactive	–	–
CCCCC[C@H](O)/C=C/[C@H]1[C@H](O)CC(=O)[C@@H]1C/C=C\CCCC(=O)O	inactive	inactive	inactive	inactive	inactive	inactive	–	inactive	10.6 µM (active)	0.006 µM (active)	–	–	inactive	inactive	inactive	0.0174 µM (active)	–	inactive	inactive
O=C(O)c1cccc(C[C@@H]2COc3ccc(OCc4nc5cc(F)ccc5s4)cc3[C@@H]2O)c1	inactive	inactive	inactive	inactive	inactive	inactive	inactive	inactive	inactive	inactive	inactive	inactive	inactive	inactive	inactive	inactive	inactive	–	–

Reference: PubChem BioAssay (Tox21)
